# From PubChem BioAssay
# Where “and” joins values, the source holds several entries; their conditions need not be identical. Equal values may be shown once. Calls of active or inactive are those of the source. Unless noted, no stated cut-off is given here; in the data, active means inhibition above about 80%; inactive means the rest.
# Columns and labels:
# [1] = system: Hepatitis C virus NS3 helicase; test: blockers of NS3h binding to ssDNA – biochemical, fluorescence polarization, LOPAC1280 library, primary screen (AID 687035; in the data active means inhibition above about 37%); details: Purified HCV NS3 helicase, Cy5-dT15 ssDNA binding fluorescence polarization; stronger effect = higher value; concentration not given here
# [2] = compounds altering Cy5-DNA-NS3h complex signal – biochemical, LOPAC1280, artefact control for HCV NS3 helicase inhibitor project (AID 687037; call rule not given here); details: Cy5-DNA-NS3h complex fluorescence interference counterscreen
# [3] = system: Aerobactin synthetase IucA (Klebsiella pneumoniae); test: inhibition of K. pneumoniae IucA enzyme – biochemical, Tocris library, absorbance (AID 1345561; call rule not given here;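 further: 100% = enzyme without compound and 0% = no enzyme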); details: purified IucA enzyme assay, absorbance (OD) read-out; stronger effect = lower value;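 tested at 8 µM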
# [4] = blockers of cellular phospholipid synthesis – cell-based, LOPAC library, screen 4, primary screen (AID 1347384; call rule not given here); details: animal cells, phospholipid biosynthesis inhibition screen; at 10 µM
# [5] = MELAS cybrid and Rieske KO viability enhancers – cell-based, MELAS cybrids, Rieske KO mouse fibroblasts, CellTiter-Glo, primary screen (AID 1508586;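 active means mean z-score across replicates of 1.96 or higher in either the MELAS or the Rieske mutant cell line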;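 further: z relative to plate mean and SD of compound and empty wells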); details: low glucose
# [6] = galactose survival enhancers in mitochondrial complex I cybrids – cell-based, galactose medium, ATP luminescence, primary screen (AID 1645843;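 active means z-score of at least 1.8 in each of two replicates, scored against plate mean and spread of sample wells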;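 further: positive z means more ATP and so rescue of galactose-driven cybrid death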); details: complex I mutant cybrid cells, 72 h, stronger effect = higher value
# [7] = growth inhibition, single agent or in combination, cell-based, chromothripsis tumors, cisplatin or BGB combos (AID 1671449); details: LFS_MB_P medulloblastoma cells;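 further: cells exposed for 96 hours; 0% = vehicle DMSO and 100% = killing by high DMSO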
# [8] = growth inhibition, single agent and combos, cell-based, chromothripsis tumors, cisplatin or BGB combos (AID 1671450); details: HDN33 neuroblastoma cells, stronger effect = higher value;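 further: cells exposed to compound for four days; 0% = vehicle DMSO and 100% = cell killing by high DMSO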
# [9] = growth inhibition, single agents and combos, ICB984, cell-based, cisplatin or BGB combos, synergistic combos for chromothripsis tumors (AID 1671451; call rule not given here;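 further: cells exposed for 96 hours before readout; 0% = vehicle DMSO and 100% = killing by high DMSO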); details: ICB984 medulloblastoma cells, drug combinations, stronger effect = higher value
# [10] = growth inhibition, single agents and combos, LFS_MB_1R, cell-based, cisplatin or BGB combos, synergistic combos for chromothripsis tumors (AID 1671452); details: LFS_MB_1R medulloblastoma cells, stronger effect = higher value;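 further: cells exposed for 96 hours before readout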
# [11] = growth inhibition, single agents and combos, HTB85, cell-based, BGB or cisplatin IC20 combos, synergistic combos for chromothripsis tumors (AID 1671453); details: HTB85 osteosarcoma cells, drug combinations, stronger effect = higher value;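 further: cells exposed for 96 hours before readout; 0% = vehicle DMSO and 100% = high DMSO killing control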
# [12] = growth inhibition, single agents and combos, CRL2098, cell-based, BGB or cisplatin IC20 combos, synergistic combos for chromothripsis tumors (AID 1671454); details: CRL2098 osteosarcoma cells, drug combinations, stronger effect = higher value;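 further: cells exposed for 96 h before readout; 0% = vehicle DMSO and 100% = killing by high DMSO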
# [13] = growth inhibition, single agents and combos, HD-MB03, cell-based, BGB or cisplatin IC20 combos, synergistic combos for chromothripsis tumors (AID 1671455; in the data active means inhibition above about 83%;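 further: 0% = vehicle DMSO and 100% = high DMSO as cytotoxic control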); details: HD-MB03 medulloblastoma cells, stronger effect = higher value
# [14] = growth inhibition, single agents and combos, UWB1.289, cell-based, BGB or cisplatin combos, synergistic combos for chromothripsis tumors (AID 1671456); details: UWB1.289 ovarian carcinoma cells, stronger effect = higher value;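 further: cells exposed to compound for four days; 0% = vehicle DMSO and 100% = killing by high DMSO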
# [15] = growth inhibition, single agents and combos, LFS_MB_2R, cell-based, cisplatin combos, synergistic combos for chromothripsis tumors (AID 1671457); details: LFS_MB_2R medulloblastoma cells, stronger effect = higher value;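 further: cells exposed to compound for four days before readout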
# [16] = growth inhibition, MDA-MB-436, cell-based, BGB or cisplatin combos, synergistic combos for chromothripsis tumors (AID 1671458; call rule not given here;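 further: cells exposed for 96 hours; 0% = vehicle DMSO and 100% = killing by high DMSO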); details: MDA-MB-436 breast carcinoma growth inhibition, drug combinations, stronger effect = higher value
# [17] = UWB1.289_BRCA1 ovarian cancer growth, cell-based, BGB or cisplatin combinations (AID 1671459); details: UWB1.289 BRCA1 ovarian carcinoma, drug combinations, stronger effect = higher value
# [18] = drug combination toxicity in non-malignant astrocytes – cell-based, BGB or cisplatin IC20 combos, cytotoxicity control for chromothriptic childhood tumor combination screen (AID 1671460); details: Human astrocytes, viability inhibition, drug combinations, at 0.5 µM, stronger effect = higher value;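 further: cells exposed to compounds for 96 hours before viability readout; 0% = vehicle and 100% = killing control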
# [19] = BT084 cell growth, single and combined drugs, ICGC_MB145, cisplatin and BGB IC40 combos (AID 1671461); details: BT084 medulloblastoma cells, drug combinations, stronger effect = higher value;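 further: cells exposed to drugs for 96 hours; 0% = vehicle DMSO and 100% = high DMSO full killing control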
# [20] = RCMB18 cell growth, single agent and combined, cisplatin and BGB IC40 combos (AID 1671462); details: RCMB18 medulloblastoma cells, stronger effect = higher value;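 further: cells exposed to compound for four days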
# [21] = CRL1545 cell growth, single agent and combined, cisplatin and BGB IC20 combos (AID 1671464); details: CRL1545 osteosarcoma cells, stronger effect = higher value;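 further: cells exposed to compound for 96 hours before readout; 0% = vehicle DMSO and 100% = high DMSO killing control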
# [22] = measured here: combination with BGB IC40, at 0.05 µM
# [23] = measured here: with BGB IC20 combination, at 0.5 µM
# [24] = measured here: with cisplatin IC20 combination, at 0.5 µM
# [25] = measured here: combination with cisplatin, at 0.5 µM
# [26] = measured here: combination with cisplatin, at 5 µM
structure (smiles),measurement,setting,value
O=C(Nc1ccncc1)c1cc([N+](=O)[O-])ccc1Cl,inhibition,[1],0% (inactive)
same,fluorescence ratio (interference),[2],1 (inactive)
same,remaining activity,[3],127% (inactive)
same,outcome,[4],inactive
same,z-score,"[5]; MELAS cybrid survival, CellTiter-Glo 48 h, stronger effect = higher value",0.0073 (inactive)
same,z-score,"[5]; Rieske KO mouse fibroblast survival, CellTiter-Glo 72 h",-0.438
same,z-score,[6],-1.12 (inactive) and -0.63 (inactive)
same,inhibition,"[7]; at 0.5 µM, stronger effect = higher value",-6.15% (inactive)
same,inhibition,"[7]; measured here: combination with BGB IC20, at 0.005 µM",-50.3%
same,inhibition,"[7]; measured here: combination with BGB IC40, at 0.005 µM",-79.8%
same,inhibition,[7]; [22],-56.1%
same,inhibition,"[7]; measured here: combination with cisplatin, at 0.5 µM, stronger effect = higher value",-30.4%
same,inhibition,"[7]; measured here: combination with cisplatin, at 5 µM, stronger effect = higher value",-22.9%
same,inhibition,"[8]; BGB combo, at 5 µM",-13.6%
same,inhibition,[8]; at 0.5 µM,1.6% (inactive)
same,inhibition,"[8]; cisplatin combo, at 5 µM",3.19%
same,inhibition,[8]; [23],-13.6%
same,inhibition,[8]; [24],24.4%
same,inhibition,"[8]; single agent, at 5 µM",-14.1%
same,inhibition,"[9]; BGB IC20 combo, at 0.005 µM",-18%
same,inhibition,"[9]; BGB IC40 combo, at 0.005 µM",-35.6%
same,inhibition,"[9]; BGB IC40 combo, at 0.05 µM",0.746%
same,inhibition,[9]; at 0.5 µM,-34.7% (inactive)
same,inhibition,"[9]; cisplatin combo, at 0.05 µM",-4.27%
same,inhibition,"[9]; cisplatin combo, at 0.5 µM",-45.9%
same,inhibition,"[9]; cisplatin combo, at 5 µM",-23.5%
same,inhibition,"[9]; measured here: 5 uM single agent, at 5 µM",-11.4%
same,inhibition,[10]; at 0.5 µM,-23.9% (inactive)
same,inhibition,[10]; [22],-37.5%
same,inhibition,[10]; [25],-9.6%
same,inhibition,[10]; [26],54.5%
same,inhibition,[11]; at 0.5 µM,-15.1% (inactive)
same,inhibition,"[11]; measured here: with BGB IC20, at 0.5 µM",-10.2%
same,inhibition,"[11]; measured here: with BGB IC20, at 5 µM",1.89%
same,inhibition,"[11]; measured here: with cisplatin IC20, at 0.5 µM",-20.9%
same,inhibition,"[11]; measured here: with cisplatin IC20, at 5 µM",-16.5%
same,inhibition,"[11]; single agent, at 5 µM",-8.5%
same,inhibition,[12]; at 0.5 µM,-65.5% (inactive)
same,inhibition,"[12]; measured here: combination with BGB at IC20, at 0.5 µM",-72.7%
same,inhibition,"[12]; measured here: combination with cisplatin at IC20, at 0.5 µM",-82.6%
same,inhibition,[13]; at 0.5 µM,-11.5% (inactive)
same,inhibition,"[13]; measured here: combo with BGB at IC20, at 0.5 µM",-10.4%
same,inhibition,"[13]; measured here: combo with cisplatin at IC20, at 0.5 µM",-13.5%
same,inhibition,[14]; at 0.5 µM,-6.23% (inactive)
same,inhibition,"[14]; measured here: inhibition with BGB combination, at 0.05 µM",-27.4%
same,inhibition,"[14]; measured here: inhibition with cisplatin combination, at 0.05 µM",-17%
same,inhibition,[15]; at 0.5 µM,-23.4% (inactive)
same,inhibition,[15]; [25],-14.6%
same,inhibition,[15]; [26],-37.5%
same,inhibition,[16]; at 0.5 µM,-25.3% (inactive)
same,inhibition,"[16]; measured here: BGB combination, at 0.5 µM",-15.4%
same,inhibition,"[16]; measured here: BGB combination, at 5 µM",-30%
same,inhibition,"[16]; measured here: cisplatin combination, at 0.5 µM",-47.1%
same,inhibition,"[16]; measured here: cisplatin combination, at 5 µM",-23.8%
same,inhibition,"[17]; BGB combination, concentration series, at 5 µM",-19.1%
same,inhibition,[17]; at 0.5 µM,-17.7% (inactive)
same,inhibition,"[17]; cisplatin combination, concentration series, at 5 µM",-9.35%
same,inhibition,[18],-9.91% (inactive)
same,inhibition,[18]; measured here: combo with BGB IC20,0.843%
same,inhibition,[18]; measured here: combo with cisplatin IC20,-18.4%
same,inhibition,[19]; at 0.5 µM,-26.5% (inactive)
same,inhibition,"[19]; cisplatin combination, at 0.5 µM",-23.3%
same,inhibition,"[19]; cisplatin combination, at 5 µM",-134%
same,inhibition,"[19]; measured here: BGB IC40 combination 0.05 uM, at 0.05 µM",-33.5%
same,inhibition,"[19]; single agent, at 5 µM",23.7%
same,inhibition,[20]; at 0.5 µM,-25.9% (inactive)
same,inhibition,"[20]; cisplatin combo, at 5 µM",23.7%
same,inhibition,"[20]; measured here: BGB IC40 combination, at 0.05 µM",-24.6%
same,inhibition,[20]; [25],-52.5%
same,inhibition,"[20]; single agent, at 5 µM",-3.16%
same,inhibition,[21]; at 0.5 µM,6.35% (inactive)
same,inhibition,[21]; [23],-12.9%
same,inhibition,[21]; [24],14.6%
same,inhibition,"[21]; single agent, at 0.05 µM",-34.7%
same,inhibition,"[21]; single agent, at 5 µM",-4.08%
